Measurements taken from PubChem BioAssay (NCI).
This is part of a sample that, as a whole, favours compounds with a hit. Of some 83,000 tested, about 20% had one in any assay.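 Negative percent growth values reflect cell death: -40 means 40% of the cells present at the start died, and -100 means all died.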 Calls of active or inactive are those of the source. Rule for the calls: active = growth percent below 10; inactive = the rest.

Tests used:
Assay in all cases: NCI-60 one-dose screen, 48 h (100 = growth as untreated, 0 = no growth, -100 = all killed)
Conditions in all cases: 10 µM
SK-MEL-2 melanoma = test system: SK-MEL-2 melanoma
EKVX NSCLC = test system: EKVX NSCLC
SN12C renal = test system: SN12C renal
UO-31 renal = test system: UO-31 renal
TK-10 renal = test system: TK-10 renal
ACHN renal = test system: ACHN renal
CAKI-1 renal = test system: CAKI-1 renal
A498 renal = test system: A498 renal
CCRF-CEM leukemia = test system: CCRF-CEM leukemia

Measured: growth

Cc1ccc(NC(=O)NCn2c(=O)[nH]c3ccccc3c2=O)cc1
inactive: SK-MEL-2 melanoma 93.1% | EKVX NSCLC 87.6% | SN12C renal 68.6% | UO-31 renal 44.5% | TK-10 renal 72.5% | ACHN renal 35% | CAKI-1 renal 61.4% | A498 renal 90.4%

Cc1ccc(S(=O)(=O)c2nc(-c3ccccc3)oc2S(=O)(=O)CC(=O)N2CCCC2)cc1
inactive: A498 renal 90.1%
active: SK-MEL-2 melanoma -50.6% | EKVX NSCLC 5.22% | SN12C renal -85% | UO-31 renal -100% | TK-10 renal -99.7% | ACHN renal -100% | CAKI-1 renal -100% | CCRF-CEM leukemia -64.4%

COc1cccc(-c2nn(-c3ccccc3)cc2-c2ccnc(NCCCNC(=O)Nc3ccc(F)cc3)c2)c1
inactive: EKVX NSCLC 20.7% | SN12C renal 23.6% | UO-31 renal 17.7% | TK-10 renal 49.8% | ACHN renal 20.6% | CAKI-1 renal 19.2% | A498 renal 58%
active: SK-MEL-2 melanoma -40.6% | CCRF-CEM leukemia -26.7%

C=CC(=O)Nc1nc(-c2cccc(NS(=O)(=O)c3cccc4c(N(C)C)cccc34)c2)cs1
inactive: EKVX NSCLC 29% | A498 renal 25.7%
active: SK-MEL-2 melanoma -62.7% | SN12C renal -56.6% | UO-31 renal -100% | TK-10 renal -76.9% | ACHN renal -79.8% | CAKI-1 renal -87.5% | CCRF-CEM leukemia -32%

CN1CCN(c2ccc(Nc3nc(NCCCNC(=O)c4ccccc4)c4sccc4n3)cc2)CC1
inactive: SK-MEL-2 melanoma 114% | EKVX NSCLC 89.9% | SN12C renal 84.4% | UO-31 renal 74.9% | TK-10 renal 117% | ACHN renal 60.1% | CAKI-1 renal 72.5% | A498 renal 141% | CCRF-CEM leukemia 25.2%

CC1(C)CC[C@]2(C(=O)N3CCOCC3)CC[C@]3(C)C(=CC[C@@H]4[C@@]5(C)CC[C@H](NCO)C(C)(C)[C@@H]5CC[C@]43C)[C@H]2C1
active: SK-MEL-2 melanoma -82% | EKVX NSCLC -87.8% | SN12C renal -91% | UO-31 renal -100% | TK-10 renal -82% | ACHN renal -100% | CAKI-1 renal -96.2% | A498 renal -91.5% | CCRF-CEM leukemia -33.8%

O=C(CS(=O)(=O)c1oc(-c2ccc(Cl)cc2)nc1S(=O)(=O)c1ccc(Cl)cc1)N1CCOCC1
inactive: SK-MEL-2 melanoma 83.9% | EKVX NSCLC 83.5% | SN12C renal 55.3% | TK-10 renal 16.5% | CAKI-1 renal 30.9% | A498 renal 134%
active: UO-31 renal -19.9% | ACHN renal -98.2%

C=C(C)[C@@H]1CC[C@]2(COP(=O)(OCC)OCC)CC[C@]3(C)[C@H](CC[C@@H]4[C@@](C)(CCCN)[C@H](C(=C)C)CC[C@]43C)[C@@H]12
inactive: SK-MEL-2 melanoma 27.2% | EKVX NSCLC 21.6% | SN12C renal 14.7% | UO-31 renal 16.7% | TK-10 renal 57.4% | ACHN renal 22.3% | CAKI-1 renal 19.5% | A498 renal 61.1%

CC(=C(c1ccc(OCCN2CCCCCC2)cc1)c1ccc(OCCN2CCCCCC2)cc1)c1ccc(Cl)cc1
active: SK-MEL-2 melanoma -91.7% | EKVX NSCLC -89.3% | SN12C renal -92.4% | UO-31 renal -100% | TK-10 renal -98% | ACHN renal -100% | CAKI-1 renal -100% | A498 renal -90.9% | CCRF-CEM leukemia -61.5%

CN1CCN(c2ccc(Nc3nc(NCCCNC(=O)c4ccc(Cl)cc4)c4sccc4n3)cc2)CC1
inactive: SK-MEL-2 melanoma 113% | EKVX NSCLC 88.3% | SN12C renal 74.5% | UO-31 renal 67.3% | TK-10 renal 115% | ACHN renal 73.1% | CAKI-1 renal 79.9% | A498 renal 136% | CCRF-CEM leukemia 34.8%

O=C(Cn1cc(CSc2nnc3oc4ccccc4n23)nn1)Nc1cccc(Cl)c1
inactive: SK-MEL-2 melanoma 55.6% | EKVX NSCLC 57.6% | SN12C renal 76.5% | UO-31 renal 55.3% | TK-10 renal 79.3% | ACHN renal 66.7% | CAKI-1 renal 59.8% | A498 renal 106% | CCRF-CEM leukemia 50.6%

COc1cccc(C(N)=Nc2ccc(OCCCCCCn3cncn3)cc2)c1
inactive: SK-MEL-2 melanoma 27.3% | EKVX NSCLC 42% | SN12C renal 30.2% | UO-31 renal 45.4% | TK-10 renal 64.3% | ACHN renal 45% | CAKI-1 renal 39.1% | A498 renal 113% | CCRF-CEM leukemia 10.4%

N[C@@H](CSSC[C@H](N)C(=O)Nc1ccc(OCC2CCCC2)cc1)C(=O)Nc1ccc(OCC2CCCC2)cc1
active: SK-MEL-2 melanoma -93% | EKVX NSCLC -90.2% | SN12C renal -98.5% | UO-31 renal -100% | TK-10 renal -95.5% | ACHN renal -100% | CAKI-1 renal -99.1% | A498 renal -85.4%

CN1CCN(c2ccc(Nc3nc(NCCCNC(=O)c4ccc(F)cc4)c4sccc4n3)cc2)CC1
inactive: SK-MEL-2 melanoma 106% | EKVX NSCLC 87.8% | SN12C renal 78.8% | UO-31 renal 71.6% | TK-10 renal 119% | ACHN renal 36.7% | CAKI-1 renal 69.8% | A498 renal 129% | CCRF-CEM leukemia 18.8%

Cc1ccc(C(C)C)cc1NC(=O)c1ccccc1O
inactive: SK-MEL-2 melanoma 25.4% | EKVX NSCLC 49.7% | SN12C renal 37.8% | UO-31 renal 16.6% | TK-10 renal 69.4% | ACHN renal 44.7% | CAKI-1 renal 32.3% | A498 renal 67.8% | CCRF-CEM leukemia 24.5%

CC1(C)CC[C@]2(C(=O)Nc3ccccc3)CC[C@]3(C)C(=CC[C@@H]4[C@@]5(C)CC[C@H](N)C(C)(C)[C@@H]5CC[C@]43C)[C@H]2C1
inactive: SK-MEL-2 melanoma 107% | EKVX NSCLC 90.5% | SN12C renal 87.7% | UO-31 renal 71.5% | TK-10 renal 107% | ACHN renal 90.3% | CAKI-1 renal 79.9% | A498 renal 131% | CCRF-CEM leukemia 32.6%

COc1ccc(-c2nc(S(=O)(=O)c3ccc(C)cc3)c(S(C)(=O)=O)o2)cc1
active: SK-MEL-2 melanoma -62.4% | SN12C renal -73.3% | UO-31 renal -100% | TK-10 renal -100% | ACHN renal -100% | CAKI-1 renal -100% | CCRF-CEM leukemia -50.5%
inactive: EKVX NSCLC 36.8% | A498 renal 116%

C#CCNC(=O)[C@]12CCC(C)(C)C[C@H]1C1=CC[C@@H]3[C@@](C)(CCC#N)[C@H](C(=C)C)CC[C@@]3(C)[C@]1(C)CC2
inactive: SK-MEL-2 melanoma 57.2% | EKVX NSCLC 57.8% | SN12C renal 68.7% | UO-31 renal 36.6% | TK-10 renal 71.5% | ACHN renal 60.2% | CAKI-1 renal 40.3% | A498 renal 129% | CCRF-CEM leukemia 26.2%

CC(C)C(=O)Nc1ccc(C(=O)NC(=S)Nc2ccc(C(=O)O)cc2)cc1
inactive: SK-MEL-2 melanoma 105% | EKVX NSCLC 96.6% | SN12C renal 96.3% | UO-31 renal 88.4% | TK-10 renal 101% | ACHN renal 104% | CAKI-1 renal 99.3% | A498 renal 122% | CCRF-CEM leukemia 107%

COc1ccccc1NCc1ccc(CO)n1-c1ccc(C)cc1
inactive: SK-MEL-2 melanoma 104% | EKVX NSCLC 98.9% | SN12C renal 86.8% | UO-31 renal 60.3% | TK-10 renal 107% | ACHN renal 93.3% | CAKI-1 renal 79.9% | A498 renal 123% | CCRF-CEM leukemia 86.3%

O=C(COc1ccc(NC(=O)Nc2ccc(Cl)cc2)cc1)N=Nc1c(O)[nH]c2ccc([N+](=O)[O-])cc12
inactive: EKVX NSCLC 88.3% | SN12C renal 32.3% | UO-31 renal 77.2% | TK-10 renal 101% | ACHN renal 93.4% | CAKI-1 renal 96.3% | A498 renal 119%
active: SK-MEL-2 melanoma -15.7% | CCRF-CEM leukemia -36.9%

C=C1CC[C@H](C(=C)C)[C@H]2C=C(C)C(=O)C3=C(C(=O)[C@@](C)(O)C3)[C@H]12
active: SK-MEL-2 melanoma -88.6% | EKVX NSCLC -78.5% | SN12C renal -50.8% | UO-31 renal -99.8% | TK-10 renal -97% | ACHN renal -98.3% | CAKI-1 renal -78.9% | A498 renal -93.2% | CCRF-CEM leukemia -5.05%

CN1CCN(c2ccc(Nc3nc(N4CCN(S(=O)(=O)c5ccc(F)cc5)CC4)c4sccc4n3)cc2)CC1
active: SK-MEL-2 melanoma -72.7% | EKVX NSCLC -89.5% | SN12C renal -86.4% | UO-31 renal -87.1% | TK-10 renal -77.9% | ACHN renal -100% | CAKI-1 renal -96.3% | A498 renal -94.3%

Cc1ccc(-c2nc3ccc(C(=O)N=Nc4c(O)[nH]c5ccc(Br)cc45)cc3[nH]2)cc1
inactive: SK-MEL-2 melanoma 113% | EKVX NSCLC 94.9% | SN12C renal 95.3% | UO-31 renal 80.3% | TK-10 renal 114% | ACHN renal 101% | CAKI-1 renal 92.7% | A498 renal 137% | CCRF-CEM leukemia 34.7%

O=C(Cn1cc(CSc2nnc3oc4ccccc4n23)nn1)Nc1ccc(Br)cc1
inactive: SK-MEL-2 melanoma 71.5% | EKVX NSCLC 78.5% | SN12C renal 61.5% | UO-31 renal 74.2% | TK-10 renal 85.8% | ACHN renal 75.2% | CAKI-1 renal 71.2% | A498 renal 119% | CCRF-CEM leukemia 97.9%

COc1cc(Cn2c(C(F)(F)F)cc3c(Cl)ncnc32)ccn1
active: SK-MEL-2 melanoma -81.7% | CAKI-1 renal -57.6% | CCRF-CEM leukemia -14.3%
inactive: EKVX NSCLC 73% | SN12C renal 51.3% | UO-31 renal 68.3% | TK-10 renal 97.1% | ACHN renal 74.8% | A498 renal 103%

Cc1ccc(C(=O)NCCCNc2nc(Nc3ccc(N4CCN(C)CC4)cc3)nc3ccsc23)cc1
inactive: SK-MEL-2 melanoma 81.8% | EKVX NSCLC 71.2% | SN12C renal 72.6% | UO-31 renal 56.7% | TK-10 renal 87.2% | ACHN renal 30.5% | CAKI-1 renal 54% | A498 renal 137%
active: CCRF-CEM leukemia 4.37%

C=C[C@H]1[C@H](O[C@@H]2OC(CO)[C@@H](O)[C@H](O)C2OC(=O)c2c(O)cc(O)cc2-c2cccc(O)c2)OC=C2C(=O)OCC[C@H]21 (some centres not stated)
inactive: SK-MEL-2 melanoma 106% | EKVX NSCLC 93.8% | SN12C renal 102% | UO-31 renal 89.3% | TK-10 renal 102% | ACHN renal 105% | CAKI-1 renal 93.9% | A498 renal 106% | CCRF-CEM leukemia 106%
